This is a sample that favours compounds with a hit; in the whole collection about 2.9% have one here.
A549 viability – kills or reduces viability of A549 cells in Nrf2 counter-screen; A549 ARE-Fluc cells, CellTiter-Fluor viability, 18-24 h; Potency, µM (highest dose often 46 µM), for inactives: at the highest dose activity change, negative = cytotoxicity, most hits filed as inhibitors; actives 0.16% (n = 390,000); further: on the % scale 0 is the no-effect control and ±100 the full control effect
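A549 ARE-Fluc cells in 5% FBS OPTI-MEM, 5000 cells/well, rested 2 h then exposed to compounds in concentration-response for 18-24 h at 37 °C. Viability by CellTiter-Fluor fluorescence (Ex 405/Em 525) after 30 min; luciferase luminescence (BugLite, 15 min, RT) read afterwards.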
Nrf2 activator – activates Nrf2 signaling; actives 0.31% (n = 410,000); Potency, µM (top dose mostly 46.1 µM), for inactives: at the top dose activation, actives largely listed as activators; AID 624171; AREc32 ARE-luciferase reporter (MCF7-derived line), luminescence, 24 h; further: % of control where 0% means no effect; nearly all actives have a fitted effect of over 65% in size
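Steps: seed AREc32_Fluc cells (1000/well, 5% FBS OPTI-MEM); incubate overnight at 37 deg C; add 23 nL compound; incubate 24 hr; add Steady-Glo; hold 30 min RT; read luminescence.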
ATXN viability – reduces viability in counter-screen for ATXN expression inhibitors; actives 0.49% (n = 400,000); Potency, µM (titrated, usually from 56.7 µM), hits mostly cytotoxic; S2 cells (HEK-293 line with an ATXN2-luciferase reporter) viability, CellTiter-Fluor protease fluorescence, 24 h; further: nearly all actives have a fitted effect of over 40% in size
ATXN2 expr inh – ATXN2 expression inhibition; Potency, µM (titrated, usually from 57 µM), inactives show top-dose activity change, negative = inhibition, hits mostly inhibitors; actives 0.72% (n = 360,000); HEK-293 ATXN2-luciferase reporter, luminescence, 24 h; further: on the % scale 0 is the no-effect control and ±100 the full control effect; nearly all actives have a fitted effect of over 55% in size
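ATXN2-luciferase reporter cells (luciferase flanked by upstream and downstream ATXN2 gene portions) were treated 24 h at 37 °C with compounds at up to 57 uM. SteadyGlo luminescence gave expression; GF-AFC fluorescence gave viability.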
Nrf2 block – Nrf2 pathway inhibition | actives 2.1% (n = 360,000) | Potency, µM (doses to about 46 µM), without a hit: at the top dose activity change, negative = inhibition, actives largely listed as inhibitors | AID 504444 | A549 ARE-Fluc reporter, luciferase luminescence, 18-24 h; further: on the % scale 0 is the no-effect control and ±100 the full control effect; nearly all actives have a fitted effect of over 60% in size
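Two sequential reads on A549 ARE_Fluc cells exposed to compound for 18-24 h: a CellTiter-Fluor fluorescence read for viability, then a luciferase luminescence read for Nrf2/ARE activity.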
* marks the source's active call; other numbers are inactive results; [ ] = another dose, or the depositor's remark. The call rests on the fitted dose curve; in most records, active means well fitted curve in the direction sought with a large enough effect; inconclusive means small, poorly fitted or top-dose-only effect, or another doubt; inactive means no such curve, though single readings can be large; an effect the other way counts as inactive or inconclusive. Potency means the concentration at half of the fitted maximal effect.

`CONC(=O)C1CCN(C(=O)OCc2ccccc2)CC1` gave A549 viability 0%, Nrf2 activator 1%, ATXN viability inactive and ATXN2 expr inh 7%.
Screening COc1cc(OC)c(OC)cc1/C=C/c1ccnc2ccccc12 returned A549 viability -17%, Nrf2 activator 5%, ATXN viability inactive, ATXN2 expr inh -26% and Nrf2 block -12%.
Screening CSc1cccc(NC(=O)CN2C(=O)COc3ccc(Cl)cc32)c1 returned A549 viability 1%, Nrf2 activator 4%, ATXN viability inactive, ATXN2 expr inh inconclusive and Nrf2 block 16µM*.
`O=c1c2ccc(F)cc2sn1-c1ccccc1` gave Nrf2 activator 23%, ATXN viability 20µM* and ATXN2 expr inh inconclusive.
Screening Cc1ccc(NC(=O)C2CCN(c3ncnc4c3nc3n4CCCCC3)CC2)cc1Cl returned A549 viability inconclusive, Nrf2 activator 0%, ATXN viability inactive, ATXN2 expr inh -17% and Nrf2 block 13µM*.
`O=C(Nc1ccncc1)c1cccc(S(=O)(=O)N2CCCC2)c1` gave A549 viability -19%, Nrf2 activator 0%, ATXN viability inactive, ATXN2 expr inh -17% and Nrf2 block 8.2µM*.
Screening Cc1ccc(S(=O)(=O)Nc2ccc3[nH]c(=O)sc3c2)cc1C returned A549 viability 0% and Nrf2 activator 5%.
Screening Cc1cccc(CN2[C@H](COC(=O)Nc3ccccc3)C=CS2(=O)=O)c1 returned Nrf2 activator -1%, ATXN viability inactive and ATXN2 expr inh -15%.
`CCOC(=O)N/N=C/c1ccc(N(CC)CC)cc1O` gave A549 viability -5%, Nrf2 activator 7%, ATXN viability inactive, ATXN2 expr inh 15% and Nrf2 block 8%.
Screening CCOC(=O)c1cccc(NC(=O)Nc2cc(OC)ccc2OC)c1 returned A549 viability -8%, Nrf2 activator 3%, ATXN viability inactive, ATXN2 expr inh 5% and Nrf2 block 21µM*.
For O=C(Nc1cc(-c2nc3ncccc3o2)ccc1Cl)c1cccs1 the results were A549 viability -8%, Nrf2 activator 6.3µM*, ATXN viability inactive, ATXN2 expr inh 5% and Nrf2 block -2%.
CCc1nnc(NC(=O)CSc2nnc(-c3ccc(S(=O)(=O)N4CCCC4)cc3)n2CC)s1 was read as A549 viability -16%, Nrf2 activator 0%, ATXN viability inactive, ATXN2 expr inh 4% and Nrf2 block 2%.
C[C@]12CCC(=O)C=C1CC[C@@H]1[C@H]2[C@@H](O)C[C@@]2(C)[C@H]1CC[C@]2(O)C(=O)CO was read as ATXN2 expr inh -11%.
O=C(O)c1ccc2c3c(ncnc13)-c1ccccc1C2=O was read as A549 viability 3.3µM*, Nrf2 activator 13%, ATXN viability inactive, ATXN2 expr inh inconclusive and Nrf2 block 2.6µM*.
`Cc1ccc(N(C)C(CNS(=O)(=O)c2ccccc2)c2ccccc2)cc1` (stereo not drawn) gave A549 viability -13%, Nrf2 activator -1%, ATXN2 expr inh inconclusive and Nrf2 block -95%.
`CCCN(C(=O)CCl)C1=CCCCC1` gave A549 viability -2%, Nrf2 activator inconclusive, ATXN2 expr inh 8.4µM* and Nrf2 block 2%.
For COc1cnc(-c2ccccn2)nc1N(C)C the results were A549 viability inconclusive, Nrf2 activator 0%[9.22 µM], ATXN viability inconclusive, ATXN2 expr inh 16µM* and Nrf2 block 8.2µM*.
For CC1=C(C(=O)Nc2ccc(C)c(C)c2)C2(CCCCCC2)OC1=O the results were A549 viability 8%, Nrf2 activator 3% and Nrf2 block inconclusive.
O=C(Nc1ccncc1)c1cccc(S(=O)(=O)N2CCOCC2)c1 was read as A549 viability -4%, Nrf2 activator 0%, ATXN viability inactive, ATXN2 expr inh -13% and Nrf2 block -19%.
For O=C(/C=C/c1cccc(O)c1)c1ccc(N2CCOCC2)cc1 the results were A549 viability 9%, Nrf2 activator 14µM*, ATXN viability inconclusive and Nrf2 block -2%.
CC(C)C[C@H](NC(=O)c1nc[nH]c1C(=O)N[C@@H](CC(C)C)C(=O)OC(C)(C)C)C(=O)OC(C)(C)C was read as A549 viability inconclusive, Nrf2 activator 12%, ATXN viability 22µM*, ATXN2 expr inh inconclusive and Nrf2 block 26µM*.
Screening CC(C)OC(=O)c1cc(NC(=S)Nc2ccc([N+](=O)[O-])cc2)cc(C(=O)OC(C)C)c1 returned A549 viability inconclusive, Nrf2 activator 3%, ATXN2 expr inh inconclusive and Nrf2 block 16µM*.
`Cc1ccc(C2CC(=O)NC(SCc3ccccc3)=C2C#N)cc1` (stereo not drawn) gave A549 viability 2%, Nrf2 activator 2%, ATXN viability inactive, ATXN2 expr inh -13% and Nrf2 block 10µM*.
Screening O=C(Cn1c(CO)nc2ccccc21)NCc1ccc2c(c1)OCO2 returned A549 viability -21%, Nrf2 activator 0%, ATXN viability inactive, ATXN2 expr inh 4% and Nrf2 block -11%.
`O=C(O)Cn1cc(C(=O)c2ccco2)c2ccccc21` gave A549 viability -1%, Nrf2 activator 0%, ATXN viability inactive, ATXN2 expr inh 6% and Nrf2 block -1%.
For CCCC(=O)N/C(N)=N/c1nc(C)c2cc(C)ccc2n1 the results were A549 viability -20%, Nrf2 activator 0%, ATXN viability inconclusive, ATXN2 expr inh 0% and Nrf2 block inconclusive.
Cc1nc2nc(-c3ccco3)[nH]n2c(=O)c1C was read as A549 viability 13%, Nrf2 activator 11µM*, ATXN viability inactive and ATXN2 expr inh 13%.
`COc1ccc(C2Nc3ccccc3C(=O)N2Cc2ccc(C(C)(C)C)cc2)cc1COc1ccc(NC(C)=O)cc1` (stereo not drawn) gave A549 viability -2% and Nrf2 block 18µM*.
For Cc1ccc(NC(=O)C2CSC3(C)CCC(=O)N23)cc1S(=O)(=O)N1CCCCCC1 (stereo not drawn) the results were A549 viability 2%, Nrf2 activator 3%, ATXN viability inconclusive, ATXN2 expr inh inconclusive and Nrf2 block 16µM*.
Screening Cc1ccc2oc(=O)n(CCCOc3ccccc3Cl)c2c1 returned A549 viability 4%, Nrf2 activator 8% and Nrf2 block 22%.

Source: PubChem (National Center for Advancing Translational Sciences (NCATS))
